Sampled rows, rich in hits. Any-hit rate of the full collection: about 9.2%.
FLuc modulator: counter-screen for miR-21 project: firefly luciferase inhibitors or activators | P08659 | Potency, µM (top dose mostly 57.5 µM), actives largely listed as inhibitors | 360,000 compounds, 6.9% hits | purified FLuc, Km substrates, luminescence inhibition; further: nearly all actives have a fitted effect of over 55% in size
Target sequence (P08659 whole entry, looked up): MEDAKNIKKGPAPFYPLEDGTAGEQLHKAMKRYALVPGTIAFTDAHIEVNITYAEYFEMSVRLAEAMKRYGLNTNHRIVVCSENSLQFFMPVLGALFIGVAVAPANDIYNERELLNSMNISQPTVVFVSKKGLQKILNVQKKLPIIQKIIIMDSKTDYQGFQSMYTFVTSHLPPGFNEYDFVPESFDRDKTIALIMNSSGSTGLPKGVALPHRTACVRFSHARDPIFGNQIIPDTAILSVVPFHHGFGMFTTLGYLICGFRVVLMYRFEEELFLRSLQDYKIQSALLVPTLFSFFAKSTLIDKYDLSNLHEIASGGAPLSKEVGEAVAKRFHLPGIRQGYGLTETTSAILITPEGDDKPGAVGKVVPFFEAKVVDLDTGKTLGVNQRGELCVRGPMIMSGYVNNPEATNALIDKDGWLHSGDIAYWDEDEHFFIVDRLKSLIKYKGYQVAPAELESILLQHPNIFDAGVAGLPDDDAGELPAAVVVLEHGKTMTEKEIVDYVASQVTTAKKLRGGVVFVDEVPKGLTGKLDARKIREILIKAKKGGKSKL
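Purified P. pyralis luciferase, 10 nM final, with Km-level 10 uM D-luciferin and 10 uM ATP in 50 mM Tris acetate pH 7.5, 10 mM Mg acetate, 0.01% Tween-20, 0.05% BSA; 6-point qHTS titration about 60 µM downward; luminescence read.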
SMN2 splice enh: SMN2 splice variant enhancement; HEK293 SMN2-luciferase splicing reporter, luminescence, 30-36 h; Potency, µM (highest dose often 46.1 µM), actives largely listed as activators; 210,000 compounds, 2.8% hits; AID 1458; further: nearly all actives have a fitted effect of over 55% in size
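HEK293 cells carry an SMN2 […]–luciferase reporter in which exon 7 inclusion puts luciferase in frame. Cells were plated 10-12 h before compound addition, then incubated 30-36 h at 37C. ONE-Glo luminescence was read; sodium butyrate at 4.5 mM final served as control.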
ELG1 repair inh: inhibitors of ELG1-dependent DNA repair in HEK293T cells; Potency, µM (titrated, usually from 46.1 µM), most hits filed as inhibitors; 330,000 compounds, 2.3% hits; HEK293T ELG1-luciferase reporter, luminescence, 16 h; DNA damage induced by 5-fluorouridine; further: nearly all actives have a fitted effect of over 55% in size
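5-Fluorouridine DNA damage + compound/DMSO, 2,000 cells/well, 16 h, 37 °C/5% CO2. ONE-Glo, 30 min RT, luminescence. Readout = decrease in reporter signal.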
Rab9 promoter act: activators of Rab9 promoter; Huh7 Rab9 promoter-luciferase reporter, luminescence, 24 h; 320,000 compounds, 2.8% hits; Potency, µM (titrated, usually from 9.22 µM), actives largely listed as activators; further: nearly all actives have a fitted effect of over 60% in size
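Cells were plated at 1500 per well in reduced-serum medium with 10% FBS and left 2 h. Compound in DMSO was then added for 24 h at 37 °C. Reporter signal was read by luminescence after 10 min with luciferase detection reagent.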
NPC1 promoter act: NPC1 promoter activation | 320,000 compounds, 2.4% hits | Huh7 NPC1 promoter luciferase reporter, 24 h | AID 485313 | Potency, µM (top dose mostly 9.22 µM), actives largely listed as activators; further: nearly all actives have a fitted effect of over 60% in size
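Stable NPC1-promoter luciferase Huh7 line; cpd (DMSO) 24 h, 37 °C, 5% CO2; Amplite luciferase reagent 10 min RT; luminescence readout. qHTS format.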
ELG1 genotox: induces genotoxicity in HEK293T cells with luciferase-tagged ELG1; Potency, µM (doses to about 46 µM), usual class: activators; HEK293T ELG1-luciferase reporter, luminescence, 16 h; 330,000 compounds, 1.3% hits; AID 504466; further: nearly all actives have a fitted effect of over 60% in size
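HEK293T cells expressing luciferase-tagged ELG1 were exposed to compound or DMSO vehicle for 16 hr at 37 °C and 5% CO2. Luciferase activity was then measured with ONE-Glo after 30 min at room temperature.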
Numbers stand for hits; – = inactive; ? = inconclusive; · = not tested or not shown; [ ] = another dose, or the depositor's remark. The call rests on the fitted dose curve; in most records, active means well fitted curve in the direction sought with a large enough effect; inconclusive means small, poorly fitted or top-dose-only effect, or another doubt; inactive means no such curve, though single readings can be large; an effect the other way counts as inactive or inconclusive.

SMILES	FLuc modulator	SMN2 splice enh	ELG1 repair inh	Rab9 promoter act	NPC1 promoter act	ELG1 genotox
CC(=O)c1ccc(NC(=O)CN2C(=O)c3cccnc3Sc3ccccc32)cc1	–	·	·	·	·	·
COc1cc(C)ccc1OCCSc1nc(-c2cccc(C)c2)nc2cc(=O)[nH]n12	–	·	·	·	·	·
COc1ccc(NC(=O)CN(C)C(=O)CSc2ccc(Br)cc2)cc1	–	·	–	–	–	–
COc1ccc(C(=O)c2c(N)sc3c2CCN(C(=O)OC(C)(C)C)C3)cc1	–	·	23µM	–	–	–
COc1ccccc1N(CC(=O)Nc1ccccc1)S(=O)(=O)c1cccs1	–	·	–	–	–	–
O=C(OCC(=O)c1cccc2ccccc12)c1ccc(CO)cc1	12µM	·	?	–	?	–
COc1cccc(/C=N/NC(=O)CSc2nnc(C)n2-c2ccccc2)c1O	16.9µM	–	–	–	–	–
Cc1ccc(SCc2nc(-c3ccc(C(=O)Nc4cc(C)ccc4C)cc3)oc2C)cc1	–	·	·	·	·	·
Cc1cnc(CNc2ncnc3ccc(-c4ccccc4CN(C)C)cc23)cn1	·	–	·	·	·	·
C/C(=N\Nc1nc(C)cc(C)n1)c1ccc(C)o1	–	·	–	–	–	–
CCOc1ccc(C(=O)Nc2ccc(Cl)cn2)cc1Cl	4.8µM	?	?	2.5µM	2.5µM	?
COc1ccccc1Nc1nc(C)nc(N)c1S(=O)(=O)c1ccccc1	–	–	·	·	·	·
CC(OC(=O)CCN1C(=O)C2CC=CCC2C1=O)C(=O)c1ccc(F)cc1 (stereo not given)	–	·	–	–	–	–
N=c1n(CCN2CCCCC2)c2ccccc2n1CC(=O)c1ccc(Cl)c(Cl)c1	–	·	?	–	–	–
O=C(c1cc2ccccc2oc1=O)N1CCN(c2ncccn2)CC1	21µM	–	?	?	–	18µM
COc1cc(/C(C)=N/Nc2ccc(C(=O)O)cc2)cc(OC)c1OC	?	16µM	?	?	?	?
CCCCOC(=O)c1ccc(NC(=O)CC2NCCNC2=O)cc1 (stereo not given)	–	–	·	·	·	·
N#C/C(=C\c1ccc[nH]1)C(=O)Nc1ccccc1Cl	–	·	?	?	0.71µM	?
Cc1c2cnn(CC(=O)NC(C)C)c(=O)c2c(C)n1Cc1ccccc1Cl	?	–	·	·	·	·
O=C(NNC(=O)c1ccc(NC(=O)c2ccccc2)cc1)Nc1ccccc1	–	–	?	–	–	–
NC(=O)c1ccccc1NC(=O)CSc1nc2ccccc2c(=O)[nH]1	–	·	–	–	–	–
CCc1nnc(NC(=O)c2ccc(S(=O)(=O)N(C)c3ccccc3)cc2)o1	–	–	7.3µM	–	–	–
Cc1cccc(NC(=O)c2nc[nH]c2C(=O)NC2CCN(C(=O)OC(C)(C)C)CC2)c1	–	·	26µM	–	–	–
Cc1ccnc(NC(=O)c2cccc(OC(F)F)c2)n1	?	·	?	–	–	–
c1cnc2nc(-c3ccc4c(c3)OCO4)cn2c1	9.5µM	·	?	2.5µM	?	?
SMILES	FLuc modulator	SMN2 splice enh	ELG1 repair inh	Rab9 promoter act	NPC1 promoter act	ELG1 genotox
Cc1ccc(CNC(=O)C2CCN(C(=O)N3CC(C)Oc4ccc(Cl)cc43)CC2)cc1 (stereo not given)	–	·	·	·	·	·
CC(=O)c1c(C)oc2ccc(OCc3ccccc3)cc12	17µM	·	?	–	–	–
CCC(=O)NCC(c1cccs1)S(=O)(=O)c1ccc(C)cc1 (stereo not given)	–	·	–	–	–	–
O=[N+]([O-])c1ccc(Nc2nc3ccccc3s2)cc1	·	–[9.22 µM]	·	·	·	·
COc1ccc(-c2ccc(-c3noc(-c4ccccc4)n3)c(OC)n2)cc1	–	–	?	–	–	?
c1ccc(CCc2nc(-c3ccccc3)no2)cc1	12µM	–	?	?	?	?
O=C(Cn1nnc(-c2ccccc2Cl)n1)Nc1cccc(S(=O)(=O)N2CCCC2)c1	·	·	23.1µM	·	·	–
O=C(Nc1ccccc1)Nc1cccc(Cl)c1	9.53µM	–	?	3.55µM	?	?
Oc1ccc(/C=N/N2CCOCC2)c(O)c1O	?	–	–	–	–	–

Screens (PubChem)
